Screening results as filed in PubChem BioAssay.
DT40 TDP1 no CPT – qHTS for Inhibitors of human tyrosyl-DNA phosphodiesterase 1 (TDP1): qHTS in cells in absence of CPT. Potency, µM (doses to about 46.2 µM), actives largely listed as inhibitors. 420,000 compounds, 15% hits. DT40 Tdp1-/- hTDP1 cells, no CPT, ATP luminescence, 48 h; further: nearly all actives have a fitted effect of over 55% in size
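Chicken DT40 Tdp1-/- cells complemented with human TDP1, screened without camptothecin (DMSO vehicle only), 400 cells/well. Compounds pin-transferred, cells incubated at 37 °C for at least 48 hr. Growth read as ATP-dependent luminescence (CellTiter-Glo, 30 min at RT).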
HT1080NT lethal – qHTS for induction of synthetic lethality in tumor cells producing 2HG: qHTS for the HT-1080-NT fibrosarcoma cell line | HT-1080-NT fibrosarcoma viability, CellTiter-Glo ATP luminescence, 48 h | Potency, µM (titrated, usually from 46.1 µM), usual class: cytotoxic | 360,000 compounds, 1.6% hits | AID 686970, 2013;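 further: NT is the 2HG producing partner of a matched IDH1 knockdown line; nearly all actives have a fitted effect of over 55% in size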
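Fibrosarcoma NT cells, 750 per well in 5% FBS RPMI, were exposed to compound for 48 hours. Viability: CellTiter-Glo luminescence.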
12-LOX inh – Primary qHTS assay for inhibitors of human arachidonate 12S-lipoxygenase (ALOX12): Round 2 | purified 12hLO, xylenol orange hydroperoxide absorbance | Potency, µM (doses to about 108 µM), usual class: inhibitors | 580,000 compounds, 1.1% hits | AID 1671190, 2021
Target sequence (P18054 whole entry, looked up): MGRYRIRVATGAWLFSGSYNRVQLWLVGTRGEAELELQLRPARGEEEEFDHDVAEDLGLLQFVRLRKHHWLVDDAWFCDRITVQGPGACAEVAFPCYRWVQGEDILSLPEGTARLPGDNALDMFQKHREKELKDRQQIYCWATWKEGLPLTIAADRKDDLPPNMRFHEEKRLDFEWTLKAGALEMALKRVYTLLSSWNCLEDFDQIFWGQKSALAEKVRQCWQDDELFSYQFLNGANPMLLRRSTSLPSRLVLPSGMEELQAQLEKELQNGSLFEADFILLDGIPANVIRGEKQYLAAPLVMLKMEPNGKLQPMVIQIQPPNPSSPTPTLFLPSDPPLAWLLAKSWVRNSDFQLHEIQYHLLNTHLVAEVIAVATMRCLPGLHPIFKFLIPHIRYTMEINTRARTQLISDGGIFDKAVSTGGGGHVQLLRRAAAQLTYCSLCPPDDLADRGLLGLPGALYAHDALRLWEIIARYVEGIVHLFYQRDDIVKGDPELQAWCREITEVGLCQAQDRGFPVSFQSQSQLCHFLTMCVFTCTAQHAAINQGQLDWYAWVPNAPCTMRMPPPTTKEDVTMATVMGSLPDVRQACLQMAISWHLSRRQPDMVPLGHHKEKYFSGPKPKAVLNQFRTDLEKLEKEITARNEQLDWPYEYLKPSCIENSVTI
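Purified human 12hLO (150 nM final) in 25 mM Hepes, 0.01% Triton X-100, pH 7.0 was preincubated 15 min at room temperature with compound. Then 40 uM arachidonic acid was added, 30 min. Hydroperoxide was read by Fe-XO absorbance ratio 573/405 nm.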
HT1080 IDH1KD tx – qHTS for induction of synthetic lethality in tumor cells producing 2HG: qHTS for the HT-1080-IDH1KD cell line; HT-1080 IDH1 knockdown viability, ATP luminescence, 48 h; 360,000 compounds, 2% hits; Potency, µM (titrated, usually from 46.1 µM), most hits filed as cytotoxic
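In this qHTS, HT-1080 cells depleted of IDH1 are exposed for 48 h at 37 °C to compound titrations. Toxicity is scored from CellTiter-Glo luminescence, with DMSO as full viability and medium alone as none.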
TDP1 cell CPT – qHTS for Inhibitors of human tyrosyl-DNA phosphodiesterase 1 (TDP1): qHTS in cells in presence of CPT | 420,000 compounds, 12% hits | Potency, µM (titrated, usually from 46.2 µM), hits mostly inhibitors | chicken DT40 Tdp1-/-;hTDP1 cells + 20 nM CPT, ATP luminescence, 48 h | AID 686979, 2013; further: nearly all actives have a fitted effect of over 55% in size
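Chicken DT40 Tdp1-/- cells stably complemented with human TDP1 were seeded at 400 cells/well in medium containing 20 nM camptothecin, exposed to pin-transferred compounds, and grown at 37 °C for at least 48 hr. Viability was read as ATP luminescence.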
IL-1B inflam inh – qHTS for Inhibitors of Inflammasome Signaling: IL-1-beta AlphaLISA Primary Screen. 360,000 compounds, 4.7% hits. AID 743279, 2014. THP-1 LPS/ATP IL-1B secretion, AlphaLISA, 16 h; hits give low values. activity change, % at 57.5 µM; in the data active means activity change below about -50%; inconclusive means mostly about -30% to -49%
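Secreted IL-1B measured by AlphaLISA bead assay after 16 h compound exposure of THP-1 cells; compounds (final up to 57.5 uM) added 1 h before LPS (250 ng/mL) and ATP (1.25 mM) stimulation; lower signal means less secretion.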
A number is an active result; i = inactive; ? = inconclusive; nt = no result given. This is one part of a sample in which hits are shown more often than they occur. Unless noted, the call rests on the fitted dose curve; in most records, active means well fitted curve in the direction sought with a large enough effect; inconclusive means small, poorly fitted or top-dose-only effect, or another doubt; inactive means no such curve, though single readings can be large; an effect the other way counts as inactive or inconclusive.

SMILES	DT40 TDP1 no CPT	HT1080NT lethal	12-LOX inh	HT1080 IDH1KD tx	TDP1 cell CPT	IL-1B inflam inh
CCOc1ccc(CC(=O)Nc2cccc(-c3ccc4nnc(C)n4n3)c2)cc1	?	i	i	i	?	i
Cc1cc(C)cc(NC(=O)CCCc2nnc3n(CC(C)C)c(=O)c4sccc4n23)c1	?	nt	i	nt	?	nt
O=S(CCN1CCN(Cc2c(F)cccc2Cl)CC1)c1ccccc1 (stereo unspecified)	nt	nt	i	nt	nt	nt
COc1cccc(NC(=O)c2cnc3c(c2)N([S+](=O)([O-])c2cccnc2)CCC3)c1	nt	nt	i	nt	nt	nt
CC(C)(C)n1nnnc1SCC(=O)N(Cc1cccs1)c1ccc2c(c1)OCCO2	nt	nt	i	nt	nt	nt
N=c1n(CCN2CCCC2)c2ccccc2n1CC(O)c1ccc(Cl)c(Cl)c1 (stereo unspecified)	3.66µM	?	?	?	5.8µM	i
COc1cccc(C2C(C(=O)Nc3ccccc3OC)=C(C)Nc3nc(-c4ccco4)nn32)c1 (stereo unspecified)	18µM	nt	i	nt	?	nt
COP(=O)(OC)c1nc(-c2ccc([N+](=O)[O-])cc2)oc1NCc1ccccc1	nt	nt	i	nt	nt	nt
Cc1csc(CNc2ncnc3ccc(-c4ccc5c(c4)OCCO5)cc23)c1	nt	nt	8.9µM	nt	nt	nt
CCCCOc1ccc(S(=O)(=O)Nc2ccc(-c3ccc(N4CCCCCC4)nn3)cc2)cc1	?	nt	i	nt	13µM	nt
O=C(Cc1ccccc1)c1c[nH]c(C(=O)C(Cl)(Cl)Cl)c1	6.5µM	i	i	i	2.9µM	i
CC(C)C(=O)Nc1ccc(NC(=O)Nc2cccc(Cl)c2)cc1	nt	nt	i	nt	nt	nt
COc1ccc(-c2csc(N(CC3CCCO3)C(=O)c3ccc(C)cc3)n2)cc1 (stereo unspecified)	23.1µM	i	i	?	25.9µM	i
CCCCCn1c(=O)c(C(=O)c2ccccc2)nc2ccccc21	23µM	i	i	i	?	i
CC(OC(=O)c1cc[n+]([O-])cc1)C(=O)Nc1ccc(Cl)cn1 (stereo unspecified)	i	?	i	i	i	i
CCNC(=O)c1cccc(NC(=O)C2CCCC2)c1	nt	nt	i	nt	nt	nt
Cn1c(=O)c2c(nc(SCC(=O)Nc3ccc(OC(F)(F)F)cc3)n2Cc2cccc(C(F)(F)F)c2)n(C)c1=O	8.2µM	nt	i	nt	10.3µM	nt
Cc1ccc(-c2nnc(Nc3ccc(Cl)c(Cl)c3)c3ccccc23)cc1S(=O)(=O)N(C)C	?	nt	i	nt	?	nt
COc1ccccc1Nc1nc(NCC2CCCO2)c2ccccc2n1 (stereo unspecified)	21µM	i	?	?	23µM	nt
COc1cc(-c2nc3c(c(C)nn3-c3ccccc3)c3cc(OC)c(OC)cc23)ccc1O	21µM	i	i	i	?	?
Cc1noc(C)c1CCC(=O)Nc1nc(C(C)C)cs1	nt	nt	i	nt	nt	nt
COCC(C)n1c(C)cc(C(=O)Cn2cnc3scc(-c4ccc(C)cc4)c3c2=O)c1C (stereo unspecified)	nt	nt	i	nt	nt	nt
Cc1ccc2c(c1)C(C)(c1ccccc1)CC(C)(C)N2C(=O)c1ccc(F)cc1 (stereo unspecified)	13µM	nt	i	nt	?	nt
Cc1ccc([C@H]2N[C@]3(CCCN(Cc4ccc(C(F)(F)F)cc4)C3=O)[C@H]3C(=O)N(C)C(=O)[C@@H]23)cc1	13µM	i	?	i	21µM	i
C=CCCN([C@@H](C)C(=O)OC)S(=O)(=O)c1ccccc1Br	?	i	i	i	i	i
SMILES	DT40 TDP1 no CPT	HT1080NT lethal	12-LOX inh	HT1080 IDH1KD tx	TDP1 cell CPT	IL-1B inflam inh
O=C(Nc1ccc(F)c(F)c1)c1cc(S(=O)(=O)N2CCc3ccccc32)ccc1F	10.3µM	nt	?	nt	10.3µM	nt
CCc1nnc(NS(=O)(=O)c2ccc(NC(=S)NC(=O)c3cccnc3)cc2)s1	i	i	?	i	i	i
Cc1ccc2nc(-c3cccnc3)cc(C(=O)O)c2c1	nt	nt	i	nt	nt	nt
O=[N+]([O-])c1cc(-n2cnnn2)ccc1N1CCC(Cc2ccccc2)CC1	9.2µM	i	i	i	23µM	i
CCCCNC(=O)CCCn1c(=O)c2ccccc2n(Cc2ccccc2C)c1=O	21µM	nt	i	nt	?	nt
Cc1c(C(=O)N2CCN(c3ccccn3)CC2)sc2ncnc(N3CCOCC3)c12	i	i	?	i	i	i
CC12CC3(C)CC(C)(C1)CC(NC(=O)N1CCCC1)(C2)C3	12.6µM	i	i	i	?	i
CC(C)NC(=O)c1ccc(-n2c(-c3ccccc3)cc3c2CCCCC3)cc1	?	nt	i	nt	?	nt
O=C(Nc1ccnn1C1CCN(Cc2cccc(F)c2F)CC1)c1ccccc1Cl	nt	nt	i	nt	nt	nt
CCC(C)[C@H]1COCCS(=O)(=O)N1Cc1ccc(Br)cc1 (stereo partly specified)	16µM	i	i	i	18µM	i
CCOC(=O)/C(C#N)=C(C)/C=C1\Sc2ccccc2N1CC	18µM	i	i	i	?	i
CCc1cccc(N2C(=O)N(CC(=O)NCc3cccc(OC)c3OC)c3ccccc3S2(=O)=O)c1	?	nt	i	nt	13µM	nt
Nc1cc(Cl)ccc1Sc1ccccc1	nt	nt	i	nt	nt	nt
Cc1[nH]c2ccccc2c1CC#N	i	i	i	i	?	i
CS(=O)(=O)N(C1CCOCC1)C1CCN(C(=O)c2ccc(Cl)cc2)CC1	nt	nt	i	nt	nt	nt
COc1ncccc1-c1cc2c(ccn2CC2CCN(C)CC2)c(N2CCOCC2)n1	nt	nt	i	nt	nt	nt
Cc1ccc(NC2=C(C(=O)c3ccccc3)N(C)S(=O)(=O)c3ccccc32)cc1	26µM	i	i	i	29µM	i
CC(=O)NN1C(=O)/C(=C\c2ccc(Br)o2)SC1=S	16µM	?	?	?	?	-97
COC(=O)c1ccc(CN(C)CC2CC2)cc1	nt	nt	i	nt	nt	nt
COc1ccccc1N1CCN(S(=O)(=O)c2ccc(F)c(C(=O)Nc3ccc(C)c(F)c3)c2)CC1	?	nt	i	nt	16.4µM	nt
COc1cccc(-c2nc(NCC3CCCO3)c3ccccc3n2)c1O (stereo unspecified)	?	i	i	i	?	-84
COc1cccc(CC(=O)N2CCCN(c3cc(-c4ccccc4)[nH]n3)CC2)c1	nt	nt	i	nt	nt	nt
